Experimental data as given in the supplement of paper PMC4466140.

Tests used:
Assay in all cases: SPOT peptide array binding signal intensity (averaged, normalized) (arbitrary units (background-subtracted, floor 0; scale differs between SH3 domains)); higher = stronger binding of the SH3 domain to the peptide
[1] = molecular target: AgAbp1
Protocol: (§1)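 GST-tagged SH3 domains from S. cerevisiae (Sc), A. gossypii (Ag), C. albicans (Ca) and S. pombe (Sp) were incubated at 10 ug/ml overnight at 4 C on cellulose SPOT membranes carrying 292 synthetic 15-mer peptides mined from the S. cerevisiae proteome (cysteines replaced by serines). Binding was detected with anti-GST antibody, HRP secondary and chemiluminescence, quantified with Genespotter, and reported as normalized spot intensities averaged over biological replicates.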

[2] = molecular target: AgBbc1
Protocol: as §1

[3] = molecular target: AgBem1-D1
Protocol: as §1

[4] = molecular target: AgBzz1-D1
Protocol: as §1

[5] = molecular target: AgBzz1-D2
Protocol: as §1

[6] = molecular target: AgCyk3
Protocol: as §1

[7] = molecular target: AgFus1
Protocol: as §1

[8] = molecular target: AgHof1
Protocol: as §1

[9] = molecular target: AgHse1
Protocol: as §1

[10] = molecular target: AgLsb1
Protocol: as §1

[11] = molecular target: AgLsb4
Protocol: as §1

[12] = molecular target: AgMyo5
Protocol: as §1

[13] = molecular target: AgNbp2
Protocol: as §1

[14] = molecular target: AgRvs167
Protocol: as §1

[15] = molecular target: AgSho1
Protocol: as §1

[16] = molecular target: AgSla1-D1-D2
Protocol: as §1

[17] = molecular target: AgSla1-D3
Protocol: as §1

[18] = molecular target: CaAbp1-D1
Protocol: as §1

[19] = molecular target: CaAbp1-D2
Protocol: as §1

[20] = molecular target: CaBbc1
Protocol: as §1

[21] = molecular target: CaBem1-D1
Protocol: as §1

[22] = molecular target: CaBzz1-D1
Protocol: as §1

[23] = molecular target: CaBzz1-D2
Protocol: as §1

[24] = molecular target: CaCyk3
Protocol: as §1

[25] = molecular target: CaFus1
Protocol: as §1

[26] = molecular target: CaHof1
Protocol: as §1

[27] = molecular target: CaHse1
Protocol: as §1

[28] = molecular target: CaLsb1
Protocol: as §1

[29] = molecular target: CaLsb4
Protocol: as §1

[30] = molecular target: CaMyo5
Protocol: as §1

[31] = molecular target: CaNbp2
Protocol: as §1

[32] = molecular target: CaRvs167
Protocol: as §1

[33] = molecular target: CaRvs167-3
Protocol: as §1

[34] = molecular target: CaSho1
Protocol: as §1

[35] = molecular target: CaSla1-D1-D2
Protocol: as §1

[36] = molecular target: CaSla1-D3
Protocol: as §1

[37] = molecular target: ScAbp1
Protocol: as §1

[38] = molecular target: ScBbc1
Protocol: as §1

[39] = molecular target: ScBem1-D1
Protocol: as §1

[40] = molecular target: ScBzz1-D1
Protocol: as §1

[41] = molecular target: ScBzz1-D2
Protocol: as §1

[42] = molecular target: ScCyk3
Protocol: as §1

[43] = molecular target: ScFus1
Protocol: as §1

[44] = molecular target: ScHof1
Protocol: as §1

[45] = molecular target: ScHse1
Protocol: as §1

[46] = molecular target: ScLsb1
Protocol: as §1

[47] = molecular target: ScLsb2
Protocol: as §1

[48] = molecular target: ScLsb3
Protocol: as §1

[49] = molecular target: ScLsb4
Protocol: as §1

[50] = molecular target: ScMyo3
Protocol: as §1

[51] = molecular target: ScMyo5
Protocol: as §1

[52] = molecular target: ScNbp2
Protocol: as §1

[53] = molecular target: ScPex13
Protocol: as §1

[54] = molecular target: ScRvs167
Protocol: as §1

[55] = molecular target: ScSho1
Protocol: as §1

[56] = molecular target: ScSla1-D1-D2
Protocol: as §1

[57] = molecular target: ScSla1-D3
Protocol: as §1

[58] = molecular target: SpAbp1-D1
Protocol: as §1

[59] = molecular target: SpBbc1
Protocol: as §1

[60] = molecular target: SpBzz1-D1
Protocol: as §1

[61] = molecular target: SpBzz1-D2
Protocol: as §1

[62] = molecular target: SpCyk3
Protocol: as §1

[63] = molecular target: SpHof1
Protocol: as §1

[64] = molecular target: SpHof1-2
Protocol: as §1

[65] = molecular target: SpHof1-3
Protocol: as §1

[66] = molecular target: SpHse1
Protocol: as §1

[67] = molecular target: SpLsb1
Protocol: as §1

[68] = molecular target: SpLsb4
Protocol: as §1

[69] = molecular target: SpMyo1
Protocol: as §1

[70] = molecular target: SpNbp2
Protocol: as §1

[71] = molecular target: SpPex13
Protocol: as §1

[72] = molecular target: SpRvs167
Protocol: as §1

[73] = molecular target: SpSla1-D1-D2
Protocol: as §1

[74] = molecular target: SpSla1-D3
Protocol: as §1

YHSRRHPLALGFKYV
SPOT peptide array binding signal intensity [1]: 25.5
SPOT peptide array binding signal intensity [2]: 12
SPOT peptide array binding signal intensity [3]: 86
SPOT peptide array binding signal intensity [4]: ≤ 0
SPOT peptide array binding signal intensity [5]: ≤ 0
SPOT peptide array binding signal intensity [6]: 4
SPOT peptide array binding signal intensity [7]: 566
SPOT peptide array binding signal intensity [8]: 19
SPOT peptide array binding signal intensity [9]: 187
SPOT peptide array binding signal intensity [10]: 2
SPOT peptide array binding signal intensity [11]: 2
SPOT peptide array binding signal intensity [12]: 3.25
SPOT peptide array binding signal intensity [13]: 41.5
SPOT peptide array binding signal intensity [14]: 7.67
SPOT peptide array binding signal intensity [15]: 26
SPOT peptide array binding signal intensity [16]: 26
SPOT peptide array binding signal intensity [17]: 17
SPOT peptide array binding signal intensity [18]: 156
SPOT peptide array binding signal intensity [19]: 81.5
SPOT peptide array binding signal intensity [20]: 6.75
SPOT peptide array binding signal intensity [21]: 121
SPOT peptide array binding signal intensity [22]: 64
SPOT peptide array binding signal intensity [23]: 22
SPOT peptide array binding signal intensity [24]: 4
SPOT peptide array binding signal intensity [25]: 630
SPOT peptide array binding signal intensity [26]: 4.5
SPOT peptide array binding signal intensity [27]: 38.5
SPOT peptide array binding signal intensity [28]: 1.75
SPOT peptide array binding signal intensity [29]: ≤ 0
SPOT peptide array binding signal intensity [30]: 38.5
SPOT peptide array binding signal intensity [31]: 204
SPOT peptide array binding signal intensity [32]: 44
SPOT peptide array binding signal intensity [33]: 103
SPOT peptide array binding signal intensity [34]: 153
SPOT peptide array binding signal intensity [35]: 124
SPOT peptide array binding signal intensity [36]: 23.5
SPOT peptide array binding signal intensity [37]: 54
SPOT peptide array binding signal intensity [38]: 2.75
SPOT peptide array binding signal intensity [39]: 58
SPOT peptide array binding signal intensity [40]: 1.5
SPOT peptide array binding signal intensity [41]: 40.5
SPOT peptide array binding signal intensity [42]: 13.5
SPOT peptide array binding signal intensity [43]: 368
SPOT peptide array binding signal intensity [44]: 16.5
SPOT peptide array binding signal intensity [45]: 480
SPOT peptide array binding signal intensity [46]: 1.5
SPOT peptide array binding signal intensity [47]: 6.5
SPOT peptide array binding signal intensity [48]: ≤ 0
SPOT peptide array binding signal intensity [49]: 12
SPOT peptide array binding signal intensity [50]: 18.8
SPOT peptide array binding signal intensity [51]: 24.2
SPOT peptide array binding signal intensity [52]: 102
SPOT peptide array binding signal intensity [53]: 10.5
SPOT peptide array binding signal intensity [54]: 31.2
SPOT peptide array binding signal intensity [55]: 592
SPOT peptide array binding signal intensity [56]: 65
SPOT peptide array binding signal intensity [57]: 4.75
SPOT peptide array binding signal intensity [58]: 130
SPOT peptide array binding signal intensity [59]: 8.75
SPOT peptide array binding signal intensity [60]: 122

RPPRPPPKPLHLRTE
SPOT peptide array binding signal intensity [1]: 1720
SPOT peptide array binding signal intensity [2]: 559
SPOT peptide array binding signal intensity [3]: 113
SPOT peptide array binding signal intensity [4]: 270
SPOT peptide array binding signal intensity [5]: 69
SPOT peptide array binding signal intensity [6]: ≤ 0
SPOT peptide array binding signal intensity [7]: 5.5
SPOT peptide array binding signal intensity [8]: 50
SPOT peptide array binding signal intensity [9]: 178
SPOT peptide array binding signal intensity [10]: 27
SPOT peptide array binding signal intensity [11]: 52
SPOT peptide array binding signal intensity [12]: 8.25
SPOT peptide array binding signal intensity [13]: 1310
SPOT peptide array binding signal intensity [14]: 12.3
SPOT peptide array binding signal intensity [15]: 836
SPOT peptide array binding signal intensity [16]: 28
SPOT peptide array binding signal intensity [17]: 14
SPOT peptide array binding signal intensity [18]: 913
SPOT peptide array binding signal intensity [19]: 4480
SPOT peptide array binding signal intensity [20]: 626
SPOT peptide array binding signal intensity [21]: 314
SPOT peptide array binding signal intensity [22]: 1940
SPOT peptide array binding signal intensity [23]: 405
SPOT peptide array binding signal intensity [24]: 29
SPOT peptide array binding signal intensity [25]: 61.5
SPOT peptide array binding signal intensity [26]: 1
SPOT peptide array binding signal intensity [27]: 1310
SPOT peptide array binding signal intensity [28]: 0.5
SPOT peptide array binding signal intensity [29]: 1080
SPOT peptide array binding signal intensity [30]: 2
SPOT peptide array binding signal intensity [31]: 567
SPOT peptide array binding signal intensity [32]: 67
SPOT peptide array binding signal intensity [33]: 4.75
SPOT peptide array binding signal intensity [34]: 148
SPOT peptide array binding signal intensity [35]: 1990
SPOT peptide array binding signal intensity [36]: 97.5
SPOT peptide array binding signal intensity [37]: 3670
SPOT peptide array binding signal intensity [38]: 57.5
SPOT peptide array binding signal intensity [39]: 4
SPOT peptide array binding signal intensity [40]: 49
SPOT peptide array binding signal intensity [41]: 26
SPOT peptide array binding signal intensity [42]: 1
SPOT peptide array binding signal intensity [43]: 8
SPOT peptide array binding signal intensity [44]: 0.5
SPOT peptide array binding signal intensity [45]: 131
SPOT peptide array binding signal intensity [46]: 90
SPOT peptide array binding signal intensity [47]: 8
SPOT peptide array binding signal intensity [48]: 2810
SPOT peptide array binding signal intensity [49]: 58
SPOT peptide array binding signal intensity [50]: 72.8
SPOT peptide array binding signal intensity [51]: 163
SPOT peptide array binding signal intensity [52]: 1770
SPOT peptide array binding signal intensity [53]: 1500
SPOT peptide array binding signal intensity [54]: 375
SPOT peptide array binding signal intensity [55]: 1530
SPOT peptide array binding signal intensity [56]: 2390
SPOT peptide array binding signal intensity [57]: 4.5
SPOT peptide array binding signal intensity [58]: 2570
SPOT peptide array binding signal intensity [59]: 6
SPOT peptide array binding signal intensity [60]: 1060
SPOT peptide array binding signal intensity [61]: 43
SPOT peptide array binding signal intensity [62]: ≤ 0
SPOT peptide array binding signal intensity [63]: 65
SPOT peptide array binding signal intensity [64]: 15.5
SPOT peptide array binding signal intensity [65]: 237
SPOT peptide array binding signal intensity [66]: 216
SPOT peptide array binding signal intensity [67]: 582
SPOT peptide array binding signal intensity [68]: 1950
SPOT peptide array binding signal intensity [69]: 318
SPOT peptide array binding signal intensity [70]: 22
SPOT peptide array binding signal intensity [71]: 17
SPOT peptide array binding signal intensity [72]: 865
SPOT peptide array binding signal intensity [73]: 13.5
SPOT peptide array binding signal intensity [74]: 4
